Most compounds without a hit are left out; they make up all but 1.8% or so of the library.
S1P2 ag: agonists of human S1P2 receptor | O95136 | S1P2-expressing cell line, agonist reporter read-out | activation, % at 4.5 µM | hit rate 0.46% among 97,000 | AID 729; in the data active = activation above about 16%
Target sequence (O95136 whole entry, looked up): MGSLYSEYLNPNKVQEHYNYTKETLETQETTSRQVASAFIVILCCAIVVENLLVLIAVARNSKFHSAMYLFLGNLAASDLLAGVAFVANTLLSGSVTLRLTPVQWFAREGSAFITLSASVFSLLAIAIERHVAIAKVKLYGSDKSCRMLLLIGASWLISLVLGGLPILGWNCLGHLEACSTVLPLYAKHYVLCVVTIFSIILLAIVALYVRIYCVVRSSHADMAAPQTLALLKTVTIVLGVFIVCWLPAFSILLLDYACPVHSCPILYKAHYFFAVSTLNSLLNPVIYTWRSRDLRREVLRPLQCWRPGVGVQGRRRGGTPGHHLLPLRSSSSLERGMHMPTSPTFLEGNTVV
GALR2 antag: GALR2 (human) receptor antagonism. O43603. GALR2-expressing cells, antagonist mode. inhibition, % at 4 µM. hit rate 0.39% among 140,000; in the data active = inhibition above about 27%;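 also: cells stimulated with galanin 1-16 at roughly its EC80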
Target sequence (O43603 whole entry, looked up): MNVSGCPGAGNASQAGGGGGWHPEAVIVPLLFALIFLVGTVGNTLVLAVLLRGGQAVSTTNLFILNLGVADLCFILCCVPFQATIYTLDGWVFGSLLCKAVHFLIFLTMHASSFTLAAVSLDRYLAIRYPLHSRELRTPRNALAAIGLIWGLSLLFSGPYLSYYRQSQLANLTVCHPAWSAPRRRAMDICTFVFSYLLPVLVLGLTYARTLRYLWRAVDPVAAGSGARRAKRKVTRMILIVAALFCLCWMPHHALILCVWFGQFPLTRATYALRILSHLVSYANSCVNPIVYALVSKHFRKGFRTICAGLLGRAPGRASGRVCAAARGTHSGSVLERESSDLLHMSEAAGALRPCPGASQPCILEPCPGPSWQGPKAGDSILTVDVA
MRP-1 activ: MRP-1 activation; AID 799; viability increase, % at 10 µM; H69AR cells + doxorubicin, viability rescue, CellTiter-Glo; hit rate 0.61% among 140,000;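 active = viability gain under doxorubicin at or above a set limit, the compound median plus 3 SD, cut at about 4.7% in these data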;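 also: MRP-1 overexpressing cells given doxorubicin 25 µM after compound pretreatment; 18-22 h compound pretreatment then 72 h with doxorubicin before readout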
S1P2 antag: antagonists of human S1P2 receptor. O95136. cell-based S1P2 antagonist assay, inhibition at 5 uM. inhibition, % at 5 µM. hit rate 0.21% among 97,000. AID 736; in the data active = inhibition above about 45%;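 also: CRE beta-lactamase reporter cells expressing human S1P2 stimulated with S1P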
MRP resist rev: MRP-mediated drug resistance reversal; H69AR cells + 2 uM doxorubicin, CellTiter-Glo, 72 h; differential viability (reversal), % at 10 µM; hit rate 0.04% among 85,000;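 active = viability drop by adding the cancer drug above about 55%, with treated viability meeting a 40% cutoff, limit read from the data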;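 also: larger differential means the compound sensitizes cells more to doxorubicin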
GALR2 ag: activates the human galanin receptor 2 | O43603 | GALR2-expressing cells, agonist activation read-out | activation, % (no concentration beside the values) | hit rate 0.48% among 140,000; in the data active = activation above about 5%, passing the limit was not always enough
Of the large screens only hits and unclear results are named; the others gave an inactive call.

CCOC(=O)c1cc2c(=O)n3ccccc3nc2n(CC(C)C)c1=NC(=O)c1ccco1	none
CCOC(=O)c1c(NC(=O)CSc2nc3ccccc3c(=O)n2-c2ccccc2)sc(C(C)=O)c1C	none (no result: S1P2 ag, S1P2 antag, MRP resist rev)
Cc1cc(/C=N/n2cnnc2)c(C)n1-c1ccc(OCc2ccc(F)cc2)cc1	S1P2 antag 69
Cc1cccc(OCCSCc2nc3ccccc3[nH]2)c1	none (no result: MRP resist rev)
Nc1c(C(=O)NCCN2CCOCC2)c2nc3ccccc3nc2n1CCc1ccccc1	S1P2 ag 29, GALR2 ag 8.6
CCc1noc(C)c1C(=O)Nc1ncc(C)s1	none
N#C/C(C(=O)Oc1ccccc1)=C1/Nc2ccccc2-c2ccccc21	none
COc1cccc(N2CCN(c3ncnc4c3[nH]c3ccccc34)CC2C)c1 (stereo not given)	none (no result: S1P2 ag, S1P2 antag, MRP resist rev)
Cc1nnc(C)n1/N=C/c1ccc(-c2ccccc2)cc1	none
c1ccc2c(-c3nc(C4CCCCC4)no3)cc(-c3ccncc3)nc2c1	MRP-1 activ 7.6
Cc1ccc2cc(C3CC(c4ccco4)=NN3S(=O)(=O)c3ccccc3)c(Cl)nc2c1 (stereo not given)	none (no result: S1P2 ag, S1P2 antag, MRP resist rev)
CCOC(=O)c1c(Nc2ccccc2)sc(/C=C2\C=Nc3ccccc32)c1O	none
COc1nc(C)nc(NC(=O)NS(=O)(=O)c2ccc(C)cc2)n1	S1P2 ag 25.8
Cc1ccc(-c2nn(-c3ccccc3)cc2/C=N/NC(=O)c2ccc(Br)o2)cc1	S1P2 antag 100 (no result: MRP resist rev)
CCCn1c(SCC(=O)N2c3ccc(F)cc3CCC2C)nnc1-c1ccccn1 (stereo not given)	none
CCOC(=O)/C(C(C)=O)=C1\OC(=O)c2ccccc21	none
CCC(C)c1ccccc1NC(=O)CN1CCN(C/C=C/c2ccccc2)CC1 (stereo not given)	none (no result: S1P2 ag, S1P2 antag, MRP resist rev)
c1cncc(-c2nn3c(-c4ccncc4)nnc3s2)c1	none (no result: S1P2 ag, GALR2 antag, MRP-1 activ, S1P2 antag, GALR2 ag)
Cc1cc(C(=O)Nc2nnc(C(F)(F)F)s2)no1	MRP-1 activ 5.5
Cc1ccc2nc3c(cc(C#N)c(=O)n3-c3nccs3)c(=O)n2c1	GALR2 ag 27 (no result: S1P2 ag, S1P2 antag, MRP resist rev)
O=C1C2CCCN2C(=O)N1CCCCN1CCN(c2ccc(F)cc2)CC1 (stereo not given)	none (no result: S1P2 ag, S1P2 antag, MRP resist rev)
COc1cc(C2C3=C(Nc4ncnn42)c2ccccc2CC3)cc(OC)c1OC (stereo not given)	GALR2 antag 34.6, GALR2 ag 5.0
CC(=O)N(NC(=O)c1ccccc1Cl)C1CC(=O)N(c2ccc(C)cc2)C1=O (stereo not given)	none (no result: MRP resist rev)
O=S(=O)(/N=C/c1c(O)ccc2ccccc12)c1cccs1	none
CS(=O)(=O)Nc1nnc(Cc2ccccc2)s1	MRP-1 activ 7.9
COCCCn1c(=N)c(C(=O)NCC2CCCO2)cc2c(=O)n3ccccc3nc21 (stereo not given)	S1P2 ag 24.0, GALR2 ag 18.7 (no result: MRP resist rev)
CCCOc1ccccc1C1C(C(=O)OC)=CN(C(C)C)C=C1C(=O)OC	S1P2 ag 32, GALR2 ag 29
Cn1c(NCc2ccccc2)nc2c1c(=O)n(Cc1ccc(Br)cc1)c(=O)n2C	none
Cc1noc(/C=C/N(C)C)c1S(=O)(=O)N1CCCC(C(=O)NCc2cccs2)C1 (stereo not given)	MRP-1 activ 10
N=C(N)SCc1cn2ccccc2n1	MRP-1 activ 4.9 (no result: S1P2 ag, S1P2 antag, MRP resist rev)
COc1nccnc1NS(=O)(=O)c1ccc(NS(=O)(=O)c2ccc(NC(C)=O)cc2)cc1	none
Cc1ccc(-c2csc3ncnc(Sc4nnc(CN5CCCCCC5=O)o4)c23)cc1	GALR2 antag 27, S1P2 antag 52
COC(=O)c1cc(NC(=O)c2ccccc2)c(=O)oc1C/C=N\OCc1ccc(Cl)cc1Cl	none
CCOC(=O)c1c(-c2ccc(-c3ccccc3)cc2)csc1NC(=O)c1cccc(N2C(=O)CCC2=O)c1	none (no result: S1P2 ag, S1P2 antag, MRP resist rev)
CCOC(=O)c1ccc(NC(=O)C2CCN(C(=O)c3ccc(OC)c(OC)c3)CC2)cc1	MRP-1 activ 11
COc1cccc(NC(=O)c2oc3ccccc3c2NC(=O)c2ccc3c(c2)OCO3)c1	MRP-1 activ 5.0
CC(=O)Nc1nnc(Cc2ccccc2)s1	none
O=C(CSc1n[nH]c(-c2ccccc2Br)n1)NCCN1C(=O)CSC1=O	none (no result: S1P2 ag, S1P2 antag, MRP resist rev)
CCOC(=O)c1cnc2c(OC)cccc2c1Nc1ccc2c(c1)OCCO2	none (no result: S1P2 ag, S1P2 antag, MRP resist rev)
CCOC(=O)c1cc2c(=O)n3ccccc3nc2n(C(C)C)c1=NC(=O)c1ccncc1	S1P2 ag 17.6
c1ccc(-c2nc3ccccn3c2NCc2ccc3c(c2)OCO3)cc1	S1P2 ag 174
N=c1c(C(=O)NCc2ccc(F)cc2)cc2c(=O)n3ccccc3nc2n1CC1CCCO1 (stereo not given)	S1P2 ag 31.0, GALR2 ag 14.4 (no result: MRP resist rev)
O=C(NCc1ccc(Cl)cc1)C(=O)NCC(c1ccco1)N1CCOCC1 (stereo not given)	MRP-1 activ 9.1 (no result: S1P2 ag, S1P2 antag, MRP resist rev)
CCOC(=O)c1cc2c(=O)n3ccccc3nc2n(CCOC)c1=NC(=O)c1ccncc1	S1P2 ag 19.0, GALR2 ag 7.5
Cc1ccc(-c2csc3ncnc(SCC(=O)Nc4nnc(C)s4)c23)cc1	none (no result: MRP resist rev)
COc1ccc(C2C3=C(Nc4ncnn42)c2ccccc2CCC3)cc1 (stereo not given)	none
O=C(CC(=O)N/N=C/c1ccccc1O)NCc1cccnc1	MRP-1 activ 5.5 (no result: S1P2 ag, S1P2 antag, MRP resist rev)
COc1ccc(C(=O)Nc2ccc(Cl)c(S(=O)(=O)Nc3ccccc3OC)c2)cc1	MRP-1 activ 9.2 (no result: S1P2 ag, S1P2 antag, MRP resist rev)
Nc1c(C(=O)NCc2ccc(Cl)cc2)sc2nc3c(c(C(F)(F)F)c12)CCC3	none (no result: MRP resist rev)
N#Cc1ccc(-c2cccnc2)nc1SCC(=O)Nc1sc2c(c1C#N)CCC2	GALR2 ag 6.9 (no result: S1P2 ag, S1P2 antag)
C(=N\Nc1nc(Nc2ccccc2)nc(N2CCOCC2)n1)/c1c[nH]c2ccccc12	S1P2 antag 47 (no result: MRP resist rev)
COc1ccc(CNC(=O)c2cc3c(=O)n4ccccc4nc3n(Cc3ccco3)c2=N)cc1	none (no result: MRP-1 activ)
CC1(C)Cc2ccccc2C(N/N=C/c2ccc(Cl)cc2)=N1	none (no result: S1P2 ag, S1P2 antag, MRP resist rev)
Cc1ccc(S(=O)(=O)NC(=O)c2cc(C)n(-c3cc(S(=O)(=O)N4CCOCC4)ccc3N3CCCC3)c2C)cc1	MRP-1 activ 5.0 (no result: MRP resist rev)
N=C(N)SCc1ccccc1Cl	MRP-1 activ 8.6 (no result: S1P2 ag, S1P2 antag, MRP resist rev)
COc1ccc(CNc2nc3c(c(=O)n(Cc4ccc(Br)cc4)c(=O)n3C)n2C)cc1	MRP-1 activ 5.2
CCc1nn2c(N)c(/C=C3\C=Nc4ccccc43)c(=O)nc2s1	MRP-1 activ 8.2 (no result: S1P2 ag, S1P2 antag, MRP resist rev)
Cc1ccnc(N2C(=O)CSC2c2ccc(Cl)cc2)c1 (stereo not given)	none (no result: S1P2 ag, S1P2 antag, MRP resist rev)
COCCN=c1scc(-c2cccs2)n1/N=C/c1ccc(O)c(O)c1O	none (no result: S1P2 ag, S1P2 antag, MRP resist rev)
N#CC1=C2C=Cc3ccccc3N2CCCC1=O	MRP-1 activ 7.3 (no result: S1P2 ag, S1P2 antag)
O=C(Nc1cccc([N+](=O)[O-])c1)c1cnccn1	none (no result: S1P2 ag, S1P2 antag, MRP resist rev)
CCC(C)NC(=O)CCc1nc2ccccc2n1-c1ccccc1 (stereo not given)	none (no result: S1P2 ag, S1P2 antag, MRP resist rev)

Screening results: PubChem BioAssay, several laboratories
